Measured values reported in publication PMC5540273 (PLoS ONE, 2017).

Assays:
Conditions in all cases: concentration: 1 μM, replicates: in singlicate; n = 1
GRK3 = tested on: T1, GRK3
T1 construct: gene ADRBK2

GRK4 = tested on: GRK4
GRK7 = tested on: GRK7
GSK3A = tested on: GSK3A
GSK3B = tested on: GSK3B
HASPIN = tested on: T2, HASPIN
T2 construct: gene GSG2

HCK = tested on: HCK
HIPK1 = tested on: HIPK1
HIPK2 = tested on: HIPK2
HIPK3 = tested on: HIPK3
HIPK4 = tested on: HIPK4
HPK1 = tested on: HPK1
HUNK = tested on: HUNK
ICK = tested on: ICK
IGF1R = tested on: IGF1R
IKK-alpha = tested on: T3, IKK-alpha
T3 construct: gene CHUK

IKK-beta = tested on: T4, IKK-beta
T4 construct: gene IKBKB

IKK-epsilon = tested on: T5, IKK-epsilon
T5 construct: gene IKBKE

INSRR = tested on: INSRR
INSR = tested on: INSR
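Also: KINOMEscan kinase panel screen.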

SMILES: COc1ccc(Nc2nccc(-c3ccc(NC(=O)c4cc5cc(F)ccc5[nH]4)cc3)n2)cc1 [GSK1229496]
- %Inh (GRK3): 22%
- %Inh (GRK4): 0%
- %Inh (GRK7): 0%
- %Inh (GSK3A): 0%
- %Inh (GSK3B): 0%
- %Inh (HASPIN): 41%
- %Inh (HCK): 0%
- %Inh (HIPK1): 0%
- %Inh (HIPK2): 0%
- %Inh (HIPK3): 0%
- %Inh (HIPK4): 0%
- %Inh (HPK1): 38%
- %Inh (HUNK): 0%
- %Inh (ICK): 0%
- %Inh (IGF1R): 0%
- %Inh (IKK-alpha): 0%
- %Inh (IKK-beta): 0%
- %Inh (IKK-epsilon): 8%
- %Inh (INSRR): 0%
- %Inh (INSR): 0%

SMILES: Nc1cccc(-c2ccc3c(N)n[nH]c3c2)n1 [GSK2192730]
- %Inh (GRK3): 0%
- %Inh (GRK4): 13%
- %Inh (GRK7): 19%
- %Inh (GSK3A): 19%
- %Inh (GSK3B): 26%
- %Inh (HASPIN): 39%
- %Inh (HCK): 0%
- %Inh (HIPK1): 23%
- %Inh (HIPK2): 0%
- %Inh (HIPK3): 25%
- %Inh (HIPK4): 0%
- %Inh (HPK1): 35%
- %Inh (HUNK): 0%
- %Inh (ICK): 9%
- %Inh (IGF1R): 0%
- %Inh (IKK-alpha): 0%
- %Inh (IKK-beta): 18%
- %Inh (IKK-epsilon): 0%
- %Inh (INSRR): 0%
- %Inh (INSR): 3%

SMILES: CN1c2ccc(-c3ccc(C(N)=O)cc3)cc2-c2[nH]ncc2S1(=O)=O
- %Inh (GRK3): 0%
- %Inh (GRK4): 0%
- %Inh (GRK7): 0%
- %Inh (GSK3A): 25%
- %Inh (GSK3B): 13%
- %Inh (HASPIN): 28%
- %Inh (HCK): 0%
- %Inh (HIPK1): 41%
- %Inh (HIPK2): 23%
- %Inh (HIPK3): 19%
- %Inh (HIPK4): 4%
- %Inh (HPK1): 28%
- %Inh (HUNK): 0%
- %Inh (ICK): 0%
- %Inh (IGF1R): 5%
- %Inh (IKK-alpha): 0%
- %Inh (IKK-beta): 0%
- %Inh (IKK-epsilon): 0%
- %Inh (INSRR): 0%
- %Inh (INSR): 0%

SMILES: COc1ccc(-c2coc3ccc(-c4nnc(C)o4)cc23)cc1
- %Inh (GRK3): 0%
- %Inh (GRK4): 0%
- %Inh (GRK7): 0%
- %Inh (GSK3A): 11%
- %Inh (GSK3B): 0%
- %Inh (HASPIN): 18%
- %Inh (HCK): 0%
- %Inh (HIPK1): 37%
- %Inh (HIPK2): 0%
- %Inh (HIPK3): 0%
- %Inh (HIPK4): 8%
- %Inh (HPK1): 0%
- %Inh (HUNK): 0%
- %Inh (ICK): 0%
- %Inh (IGF1R): 12%
- %Inh (IKK-alpha): 0%
- %Inh (IKK-beta): 0%
- %Inh (IKK-epsilon): 0%
- %Inh (INSRR): 0%
- %Inh (INSR): 14%

SMILES: Cc1c(Cn2c3ccccc3n3c(=O)cc(N4CCOCC4)nc23)cccc1C(F)(F)F [GSK2306394]
- %Inh (GRK3): 0%
- %Inh (GRK4): 0%
- %Inh (GRK7): 0%
- %Inh (GSK3A): 13%
- %Inh (GSK3B): 18%
- %Inh (HASPIN): 0%
- %Inh (HCK): 0%
- %Inh (HIPK1): 0%
- %Inh (HIPK2): 0%
- %Inh (HIPK3): 16%
- %Inh (HIPK4): 0%
- %Inh (HPK1): 5%
- %Inh (HUNK): 0%
- %Inh (ICK): 6%
- %Inh (IGF1R): 33%
- %Inh (IKK-alpha): 35%
- %Inh (IKK-beta): 27%
- %Inh (IKK-epsilon): 0%
- %Inh (INSRR): 11%
- %Inh (INSR): 0%

SMILES: CC(=O)c1c(C)c2cnc(Nc3ccn(C)n3)nc2n(C2CCCC2)c1=O
- %Inh (GRK3): 17%
- %Inh (GRK4): 0%
- %Inh (GRK7): 0%
- %Inh (GSK3A): 12%
- %Inh (GSK3B): 0%
- %Inh (HASPIN): 0%
- %Inh (HCK): 29%
- %Inh (HIPK1): 14%
- %Inh (HIPK2): 31%
- %Inh (HIPK3): 13%
- %Inh (HIPK4): 0%
- %Inh (HPK1): 0%
- %Inh (HUNK): 0%
- %Inh (ICK): 0%
- %Inh (IGF1R): 1%
- %Inh (IKK-alpha): 0%
- %Inh (IKK-beta): 0%
- %Inh (IKK-epsilon): 0%
- %Inh (INSRR): 0%
- %Inh (INSR): 0%

SMILES: Cc1ccc(-c2nc(Nc3ccncc3)c3ccccc3n2)s1 [GSK189015]
- %Inh (GRK3): 0%
- %Inh (GRK4): 13%
- %Inh (GRK7): 0%
- %Inh (GSK3A): 18%
- %Inh (GSK3B): 28%
- %Inh (HASPIN): 54%
- %Inh (HCK): 10%
- %Inh (HIPK1): 0%
- %Inh (HIPK2): 0%
- %Inh (HIPK3): 41%
- %Inh (HIPK4): 27%
- %Inh (HPK1): 41%
- %Inh (HUNK): 0%
- %Inh (ICK): 19%
- %Inh (IGF1R): 18%
- %Inh (IKK-alpha): 2%
- %Inh (IKK-beta): 20%
- %Inh (IKK-epsilon): 0%
- %Inh (INSRR): 22%
- %Inh (INSR): 9%

SMILES: CNc1cc(-c2ccc3c(N)n[nH]c3c2)nc(N)n1 [GSK2224810]
- %Inh (GRK3): 10%
- %Inh (GRK4): 0%
- %Inh (GRK7): 0%
- %Inh (GSK3A): 6%
- %Inh (GSK3B): 0%
- %Inh (HASPIN): 61%
- %Inh (HCK): 0%
- %Inh (HIPK1): 14%
- %Inh (HIPK2): 0%
- %Inh (HIPK3): 18%
- %Inh (HIPK4): 14%
- %Inh (HPK1): 41%
- %Inh (HUNK): 5%
- %Inh (ICK): 12%
- %Inh (IGF1R): 0%
- %Inh (IKK-alpha): 6%
- %Inh (IKK-beta): 0%
- %Inh (IKK-epsilon): 39%
- %Inh (INSRR): 0%
- %Inh (INSR): 19%

SMILES: Cc1ccc(NC(=O)Nc2ccc(Cl)c(C(F)(F)F)c2)cc1-c1ccc(C(=O)Nc2ccncc2)cc1 [GSK1398470]
- %Inh (GRK3): 0%
- %Inh (GRK4): 10%
- %Inh (GRK7): 0%
- %Inh (GSK3A): 21%
- %Inh (GSK3B): 10%
- %Inh (HASPIN): 10%
- %Inh (HCK): 0%
- %Inh (HIPK1): 0%
- %Inh (HIPK2): 0%
- %Inh (HIPK3): 0%
- %Inh (HIPK4): 8%
- %Inh (HPK1): 56%
- %Inh (HUNK): 9%
- %Inh (ICK): 4%
- %Inh (IGF1R): 26%
- %Inh (IKK-alpha): 0%
- %Inh (IKK-beta): 0%
- %Inh (IKK-epsilon): 29%
- %Inh (INSRR): 5%
- %Inh (INSR): 23%

SMILES: COc1nccc(-c2c(-c3ccc(F)cc3)ncn2CCCN2CCOCC2)n1 [SB-282852]
- %Inh (GRK3): 14%
- %Inh (GRK4): 23%
- %Inh (GRK7): 37%
- %Inh (GSK3A): 17%
- %Inh (GSK3B): 10%
- %Inh (HASPIN): 0%
- %Inh (HCK): 0%
- %Inh (HIPK1): 46%
- %Inh (HIPK2): 76%
- %Inh (HIPK3): 0%
- %Inh (HIPK4): 0%
- %Inh (HPK1): 21%
- %Inh (HUNK): 0%
- %Inh (ICK): 16%
- %Inh (IGF1R): 0%
- %Inh (IKK-alpha): 26%
- %Inh (IKK-beta): 21%
- %Inh (IKK-epsilon): 8%
- %Inh (INSRR): 0%
- %Inh (INSR): 0%
